{"source": "PubChem BioAssay (NCATS)", "note": "Activity calls are given as the source filed them. Entries that show only a call come without a potency. The call rests on the fitted dose curve; in most records, active means well fitted inhibition curve with a large enough effect; inconclusive means small, poorly fitted or top-dose-only effect; inactive means flat fitted curve, though single readings scatter."}
{"system": "Nanoluciferase (engineered Oplophorus gracilirostris luciferase)", "assay": "Primary Nanoluciferase (NLuc) qHTS assay for identification of artifact compounds. (AID 1845222)", "conditions": "NLuc-conditioned medium, Nano-Glo luminescence, 5 min; series mostly up to 54.1 µM", "in_short": "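Concentration-response data were obtained by luminescence after 5 min with Nano-Glo substrate at 1:100. The enzyme was diluted S16 NLuc-expressing cell medium, preincubated with compound for 15 min at RT. Curves were fitted with a 4-parameter Hill model.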"}
{"compound": "CC(=O)c1c(C)cc(O[C@@H]2O[C@H](CO)[C@@H](O)[C@H](O)[C@H]2O)cc1O", "Potency": "inactive"}
{"compound": "CC(C)CC(=O)OC[C@H]1O[C@@](COC(=O)CC(C)C)(O[C@H]2O[C@H](CO)[C@@H](O)[C@H](O)[C@H]2OC(=O)CC(C)C)[C@@H](OC(=O)CC(C)C)[C@@H]1O", "Potency": "inactive"}
{"compound": "CC1=C2[C@@H]([C@H](C)CC[C@H]2/C=C(\\C)C(=O)O)[C@H](O)C1", "Potency": "inactive"}
{"compound": "CN(NC(=O)CC(=O)NN(C)C(=S)c1ccccc1)C(=S)c1ccccc1", "Potency": "inactive"}
{"compound": "COC(=O)C1C(c2ccc(O)cc2)C(C(=O)OC)C1c1ccc(O)cc1", "note": "(stereo not given)", "Potency": "inactive"}
{"compound": "O=C(O[C@H]1[C@@H]2C=CO[C@@H](O[C@@H]3O[C@H](CO)[C@@H](O)[C@H](O)[C@H]3O)[C@@H]2[C@@]2(CO)O[C@@H]12)c1ccc(O)cc1", "Potency": "inactive"}
{"compound": "COC1=Cc2c(nc3n(c2=O)C(C)C(=O)NC3(O)C(C)C)OC=C1", "note": "(stereo not given)", "Potency": "inactive"}
{"compound": "CNC(=O)COC(=O)NCCC1CCN(c2cccc(C)n2)CC1", "Potency": "inactive"}
{"compound": "C=C1CCC2C(C)(C(=O)O)CC(O)CC2(C)C1CC/C(C)=C/C(=O)O", "note": "(stereo not given)", "Potency": "inactive"}
{"compound": "O=C(O)C[C@H](O)C[C@H](O)/C=C/c1c(C2CC2)nc2ccccc2c1-c1ccc(F)cc1", "Potency": "inactive"}
{"compound": "NC(=O)c1ccc(OCC2NC(=O)C3CCCN3C2=O)cc1", "note": "(stereo not given)", "Potency": "inactive"}
{"compound": "C[C@@H]1O[C@@H](O[C@H]2[C@H](O[C@H]3[C@H](O[C@H]4CC[C@@]5(CO)C(CC[C@]6(C)C5CC=C5C7CC(C)(C)C[C@@H](O)[C@]7(C)CC[C@]56C)C4(C)C)O[C@H](C(=O)O)[C@@H](O)[C@@H]3O)OC[C@@H](O)[C@@H]2O)[C@H](O)[C@H](O)[C@H]1O", "note": "(stereo not given in full)", "activity, negative = inhibition": "-0.0839% [at 11.6 µM] (inactive)"}
{"compound": "C=CC1C(O[C@@H]2O[C@H](CO)[C@@H](O)[C@H](O)[C@H]2O)OC=C(C(=O)OC)C1Cc1nccc2c1[nH]c1ccccc12", "note": "(stereo not given in full)", "Potency": "inactive"}
{"compound": "CC(C)(OC1OC(CO)C(O)C(O)C1O)C1CCC(O)(CO)C2CC(O)C(C)(O)C2C1", "note": "(stereo not given)", "Potency": "inactive"}
{"compound": "COc1cc(/C=C/CO)ccc1O[C@@H]1O[C@H](CO)[C@@H](O)[C@H](O)[C@H]1O", "Potency": "inactive"}
{"compound": "C/C(=C/CO)CC[C@@H]1[C@@]2(C)CCC[C@](C)(C(=O)O)C2CC[C@@]1(C)O", "note": "(stereo not given in full)", "Potency": "inactive"}
{"compound": "CC1=C2C(=O)C=C(CO)[C@@H]2[C@H]2OC(=O)[C@H](C)[C@@H]2[C@@H](O)C1", "Potency": "inactive"}
{"compound": "OC[C@H]1O[C@@H](Oc2cc(O)cc(/C=C/c3ccc(O)cc3)c2)[C@H](O)[C@@H](O)[C@@H]1O", "Potency": "inactive"}
{"compound": "C[C@]1(O)CC[C@@H]2C(C(=O)O)=CO[C@@H](O[C@@H]3O[C@H](COC(=O)c4ccc(O)cc4)[C@@H](O)[C@H](O)[C@H]3O)[C@@H]21", "Potency": "inactive"}
{"compound": "CC(=O)O[C@H]1[C@H](C)[C@@H](O)[C@H]2[C@@H]1C=C(C(=O)O)[C@H]1C[C@@H]3[C@H]([C@H]21)[C@H]1C(=O)O[C@@H]2CC[C@@]3(C)O[C@]1(O)[C@@H]2C", "Potency": "inactive"}
{"compound": "CC1(C)C(=O)N2c3ccccc3[C@]3(CC(n4cnc5ccccc5c4=O)C(=O)O3)[C@H]2N1O", "note": "(stereo not given in full)", "Potency": "inactive"}
{"compound": "OC[C@H]1O[C@@H](n2cnc3c2NC=NC[C@H]3O)C[C@@H]1O", "Potency": "inactive"}
{"compound": "CC(=O)NC(CCC(=O)O)C(=O)NCCc1ccc(O)cc1", "note": "(stereo not given)", "Potency": "inactive"}
{"compound": "C[C@]1(OC(=O)/C=C/c2ccccc2)C[C@H](O)[C@]2(O)C=CO[C@@H](O[C@@H]3O[C@H](CO)[C@@H](O)[C@H](O)[C@H]3O)C12", "note": "(stereo not given in full)", "Potency": "inactive"}
{"compound": "C=C1[C@@H]2[C@H]3OC(=O)C(=C)[C@@H]3CC[C@@](C)(O)[C@@H]2C[C@@H]1O[C@@H]1O[C@H](CO)[C@@H](O)[C@H](O)[C@H]1O", "Potency": "inactive"}
{"compound": "C=C1C2=CC(O)C(C)C1(C)CC/C(C)=C/CCC1(C)OC1C2=O", "note": "(stereo not given)", "Potency": "inactive"}
{"compound": "C=C1CC[C@H]2[C@@H](/C=C(\\C)C(=O)[C@@]3(OC(C)=O)C[C@H](C)[C@H](OC(C)=O)[C@@H]3[C@H]1OC(C)=O)C2(C)C", "Potency": "inactive"}
{"compound": "C=C1C(=O)OC2CC(C)=C(C(C)CCCO[C@@H]3O[C@H](CO)[C@@H](O)[C@H](O)[C@H]3O)C(O)C12", "note": "(stereo not given in full)", "Potency": "inactive"}
{"compound": "C[C@@H]1C[C@H](O[C@@H]2O[C@H](CO[C@@H]3OC[C@](O)(CO)[C@H]3O)[C@@H](O)[C@H](O)[C@H]2O)CC(C)(C)[C@H]1/C=C/[C@@H](C)O", "Potency": "inactive"}
{"compound": "COc1ccc2c(c1O)OC[C@H]1c3ccc(O)cc3O[C@@H]21", "Potency": "inactive"}
{"compound": "O=c1c2ccccc2nc2n1CCC2O", "note": "(stereo not given)", "Potency": "inactive"}
{"compound": "CCC(C)C(=O)O[C@@H]1[C@@H](O)[C@@H](O[C@H]2O[C@H](CO)[C@@H](O)[C@H](O)[C@H]2O)O[C@H](CO)[C@H]1O", "note": "(stereo not given in full)", "Potency": "inactive"}
{"compound": "CC1(C)C(O)CCC2(C)C1C(O)C=C1COC(=O)C12O", "note": "(stereo not given)", "Potency": "inactive"}
{"compound": "O=C1Nc2ccc(O)cc2O[C@H]1O[C@@H]1O[C@H](CO)[C@@H](O)[C@H](O)[C@H]1O", "Potency": "inactive"}
{"compound": "COc1ccccc1CC(C(=O)O)N(C)C(=O)c1ccccc1", "note": "(stereo not given)", "Potency": "inactive"}
{"compound": "CC(/C=C/C1(O)C(C)CC(O)CC1(C)C)OC1OC(CO)C(O)C(O)C1O", "note": "(stereo not given)", "Potency": "inactive"}
{"compound": "CC(NC(=O)CC(=O)O)c1nc2ccccc2c(=O)[nH]1", "note": "(stereo not given)", "Potency": "inactive"}
{"compound": "C=CC(C)(O)CO[C@@H]1O[C@H](CO)[C@@H](O)[C@H](O)[C@H]1O", "note": "(stereo not given in full)", "Potency": "inactive"}
{"compound": "CNC(=O)c1ccc2cc([C@@]3(O)CCn4cncc43)ccc2c1", "Potency": "inactive"}
{"compound": "CC1(C)CCC[C@@]2(C)[C@H]1[C@H](O)C=C1COC(=O)[C@@]12O", "Potency": "inactive"}
